In the library only some 2.5% were active in any assay of this set; here they are far more common.
DRV1 agonist: activates human resolvin D1 receptor GPR32 | O75388 | CHO-K1 GPR32 beta-arrestin PathHunter luminescence, 90 min; zero percent set by DMSO-only wells | activation, % at 76.9 µM | hit rate 2.5% among 48,000;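 active = activation of at least 60% and not above a set upper limit, about 1 call in 100 departs from these limits; inconclusive = activation of 40% to 60%, or above that upper limit; inactive = activation under 40%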; note: 0% is about no effect
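Engineered CHO-K1 line co-expressing GPR32-ProLink and EA-beta-arrestin. Compound treatment lasted 90 min at 37 °C. Luminescence was recorded after 1 h with substrate at ambient temperature, relative to DMSO basal wells.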
B2AR arrestin ag: beta-arrestin recruitment by human beta2-adrenergic receptor ligands; P07550; HTLA Tango cells, beta-arrestin recruitment, luciferase luminescence, 18 h; Potency, µM (doses to about 46.1 µM), hits mostly activators; 44,000 tested, under 10 active; AID 1347077;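 note: potency is the fitted concentration of half-maximal effect; 0% = DMSO and full agonism = EC100 isoproterenol or metaproterenol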
Target sequence (P07550 whole entry, looked up): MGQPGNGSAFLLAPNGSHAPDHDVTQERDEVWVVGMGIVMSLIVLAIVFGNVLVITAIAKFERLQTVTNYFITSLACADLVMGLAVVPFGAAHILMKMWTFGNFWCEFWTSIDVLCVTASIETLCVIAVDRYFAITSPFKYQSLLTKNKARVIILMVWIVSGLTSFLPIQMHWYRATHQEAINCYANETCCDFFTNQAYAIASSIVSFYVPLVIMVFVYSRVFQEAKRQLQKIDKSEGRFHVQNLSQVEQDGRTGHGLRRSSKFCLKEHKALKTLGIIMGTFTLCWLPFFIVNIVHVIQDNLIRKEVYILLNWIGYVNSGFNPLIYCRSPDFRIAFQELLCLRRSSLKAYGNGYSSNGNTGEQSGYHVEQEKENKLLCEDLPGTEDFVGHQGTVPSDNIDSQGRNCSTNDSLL
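Receptor–beta-arrestin recruitment read by tTA-responsive luciferase: compound titrations (up to 46 µM) incubated 18 h with Tango cells, then luminescent substrate 15 min at room temperature. Concentration-response fits classified by r2, efficacy and activity.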
GALK inhibitor: inhibits human galactokinase; P51570; recombinant GALK, Kinase-Glo ATP luminescence, 1 h; Potency, µM (highest dose often 57.5 µM), inactives show top-dose activity, negative = inhibition, hits mostly inhibitors; 44,000 tested, under 10 active;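 note: plate controls were full GALK reaction for no effect and reaction lacking GALK for full effect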
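Luminescent ATP-depletion readout (Kinase-Glo Plus) after 1 h room-temperature incubation of human GALK (5 nM) with galactose 100 µM and ATP 35 µM, pH 8.0 HEPES/Mg2+ buffer; compounds tested in qHTS format.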
PTAP-TSG101 blk: blocks PTAP binding to human TSG101, validation; 44,000 tested, under 10 active; Fluorescence polarization, FITC-PTAP peptide/Tsg101, 20 min; Q99816; Potency, µM (doses to about 115 µM), actives largely listed as inhibitors; note: potency is the fitted concentration of half-maximal effect; 0% is about no effect
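Fluorescence polarization: Tsg101 binding domain (10 uM final) in 10 mM HEPES pH 7.5, 0.15 M NaCl, 0.01% Tween 20, 3 mM EDTA, 0.1 mM TCEP; compounds pinned; FITC-PTAP peptide 50 nM final; 20 min, r.t.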
An asterisk follows results filed as active; i = inactive; ? = inconclusive; . = no result given. Unless noted, calls come from the whole dose curve; as a rule, active = well fitted curve in the direction sought with a large enough effect; inconclusive = small, poorly fitted or top-dose-only effect, or another doubt; inactive = no such curve, though single readings can be large; an effect the other way counts as inactive or inconclusive.

SMILES	DRV1 agonist	B2AR arrestin ag	GALK inhibitor	PTAP-TSG101 blk
CCCC(=O)O[C@]1(C(=O)CC)CC[C@H]2[C@@H]3CCC4=CC(=O)CC[C@]4(C)[C@H]3[C@@H](O)C[C@@]21C	-5.6	.	.	.
CCc1ccc(N=C2NC(=O)CC(C(=O)Nc3ccc(OC)cc3)S2)cc1 (stereo not given)	91.7*	i	3.4%	i
CCOc1ccc(C(c2c(O)cc(C)n(CCOC)c2=O)N2CCC(C)CC2)cc1 (stereo not given)	-9.8	i	-1.3%	i
COc1cc(NS(=O)(=O)c2ccc3[nH]c4c(c3c2)CCCC4)cc(OC)c1OC	82.2*	i	0.3%	i
CCOC(=O)c1c(NC(=O)c2ccc(S(=O)(=O)N3CCCC(C)C3)cc2)sc2c1CC(C)(C)NC2(C)C (stereo not given)	120.1*	i	0.0%	i
CN(C)CCOC1=Cc2ccccc2Sc2ccc(Cl)cc21	7.5	.	.	.
NC(=O)C1=CN(C2OC(COP(=O)(O)OP(=O)(O)OC[C@H]3O[C@@H](n4cnc5c(N)ncnc54)[C@H](OP(=O)(O)O)[C@@H]3O)C(O)C2O)C=CC1 (stereo not given in full)	11.3	.	.	.
Cn1cc(-c2cc3n(n2)CCC(=O)N3CCCC(=O)Nc2ccccc2Cl)c2ccccc21	60.3*	i	-3.4%	i
CCc1ccc(Sc2cc(C(=O)NCCCN3CCC(C)CC3)c3ccccc3n2)cc1	89.4*	i	-0.8%	i
O=C1OC(C(=O)Nc2ccc(Cl)c(C(F)(F)F)c2)Cc2ccccc21 (stereo not given)	80.0*	i	0.0%	i
Cc1nn(Cc2noc(C(=O)NCc3cccc(F)c3)n2)c(C)c1Br	73.1*	i	2.3%	i
COC(=O)c1cc(Cl)ccc1OC	-10.4	.	.	.
CCOc1cc(OCC)cc(C(=O)Nc2cccc(-c3nc4ccccc4[nH]3)c2)c1	-18.3	i	-0.5%	i
Cc1ccccc1C(=O)N1CC/C(=N\OS(=O)(=O)O)c2ccc(Cl)cc21	-34.7	.	.	.
CCN(c1cc(C)cc(C)c1)S(=O)(=O)c1nnc(NC(=O)c2cccs2)s1	33.7	i	0.0%	i
COc1cc2oc(=O)c(CC(=O)NCCc3ccccc3F)c(C)c2cc1OC	77.0*	i	-9.9%	i
COc1cc(Cl)c(NS(=O)(=O)c2cc(-c3cc(C)no3)ccc2OC)c(OC)c1	-15.4	i	-1.8%	i
COc1ccccc1NC(=O)c1c(NC(=O)Cc2ccccc2)sc2c1CCC(C(C)(C)C)C2 (stereo not given)	-4.2	i	-17.5%	i
Cc1ccc(NS(=O)(=O)c2ccc3c(c2)N(C)C(=O)CC(=O)N3C)cc1Cl	20.1	i	-1.3%	i
CCc1ccccc1NC(=O)c1c(NC(=O)c2ccccc2)sc2c1CCCC2	-0.4	i	1.0%	i
Cc1ccc(S(=O)(=O)Cc2nc(-c3ccc(C(=O)NCc4ccccc4)cc3)oc2C)cc1	77.2*	i	0.2%	i
O=C(CCc1ccccc1)NCCc1csc(-c2cccc(F)c2)n1	85.5*	i	-3.3%	i
C=C1C(=C/C=C2\CCC[C@]3(C)[C@@H]([C@H](C)/C=C/[C@@H](O)C4CC4)CC[C@@H]23)C[C@@H](O)C[C@@H]1O	106.8*	.	.	.
CC(=O)c1ccc(N2CCN(C(=O)CS(=O)(=O)c3cccc4nsnc34)CC2)cc1	88.5*	i	1.5%	i
CC[C@@H]([C@H](C)O)n1ncn(-c2ccc(N3CCN(c4ccc(OC[C@@H]5CO[C@@](Cn6cncn6)(c6ccc(F)cc6F)C5)cc4)CC3)cc2)c1=O	67.7*	.	.	.
SMILES	DRV1 agonist	B2AR arrestin ag	GALK inhibitor	PTAP-TSG101 blk
CCN(CC)c1ccc(C(=C2C=CC(=[N+](CC)CC)C=C2)c2cc(S(=O)(=O)O)ccc2S(=O)(=O)[O-])cc1	-77.8	.	.	.
Cc1cccc(C(=O)NNc2ncnc3c2cnn3-c2ccc(C)cc2C)c1	113.2*	i	0.1%	i
CCOc1ccccc1NC(=O)c1c(NC(=O)c2ccccc2)sc2c1CCCC2	66.3*	i	-14.7%	i
CC(C)OCCCNc1ncnc2sc3c(c12)CCCC3	104.1*	i	6.8%	i
Cc1ccc(N(C)S(=O)(=O)c2ccc3[nH]c4c(c3c2)CCCC4)cc1	109.3*	i	2.5%	i
Cc1ccc(Cn2c(CO)cnc2SCc2cccc(F)c2)cc1	22.4	i	-0.5%	i
CCOc1cccc(NC(=O)C2CC(=O)N(C)C(=Nc3ccc(OC)cc3)S2)c1 (stereo not given)	20.2	i	2.1%	i
O=C1CC(c2ccc(Cl)cc2)Sc2nc(-c3ccc(F)cc3)nn21 (stereo not given)	119.2*	i	-16.2%	i
CCO[C@H](Cc1ccc(OCCc2ccc(OS(C)(=O)=O)cc2)cc1)C(=O)O	75.6*	.	.	.
Cc1ccccc1C(=O)N1CCC(c2nc3ccccc3s2)CC1	?	i	0.4%	i
Cc1cc(O)c2c(O)c3c(O)cccc3cc2c1	108.0*	.	.	.
COC(=O)c1ccc(CNC(=O)c2nc(Cn3nc(C)c(Br)c3C)no2)cc1	9.8	i	-1.7%	i
CC(Oc1ccc(F)cc1)C(=O)N1CCC(c2nc3ccccc3s2)CC1 (stereo not given)	67.2*	i	-5.6%	i
Oc1c(C(c2ccc(Cl)cc2Cl)N2CCOCC2)sc2nc(-c3ccco3)nn12 (stereo not given)	89.9*	i	-2.3%	i
Cc1ccc(-c2nc3nc(C)cc(Nc4ccccc4O)n3n2)cc1	72.0*	i	-0.2%	i
[O-][n+]1cccc(/C(Cl)=N/OC[C@@H](O)CN2CCCCC2)c1	8.0	.	.	.
COc1ccc(NC(=O)Cn2c(=O)oc3cc(S(=O)(=O)NC4CCCC4)ccc32)cc1OC	-3.4	i	0.4%	i
Cc1cc(C)c2c(=O)cc(CSc3n[nH]c(C)n3)[nH]c2c1	7.2	i	-8.5%	i
CCOC(=O)c1ccccc1NC(=O)CSc1ncc(CO)n1Cc1ccc(C)cc1	73.8*	i	4.0%	i
COc1ccc(N2CCN(C(=O)c3oc4ccccc4c3NC(=O)c3ccccc3OC)CC2)cc1	-5.2	i	3.1%	i
Cn1cc[nH]c1=S	65.4*	.	.	.
CN1CC(=O)N(CC(=O)Nc2ccc(Cl)c(C(F)(F)F)c2)c2ccccc2C1=O	-9.7	i	-1.9%	i
Cc1c(-c2cccc(NC(=O)Cc3ccccc3)c2)nc2ncccn12	30.2	i	-0.7%	i
COc1ccc(-n2c(=O)c3ccc(C(=O)NCc4ccc(C)cc4)cc3n(CC(=O)Nc3ccc(F)cc3)c2=O)cc1	93.6*	i	6.5%	i
COc1ccc(-n2c(=O)c3ccc(C(=O)NCc4ccc(C)cc4)cc3n(CC(=O)Nc3ccc(C)cc3)c2=O)cc1	-2.7	i	-1.3%	i
SMILES	DRV1 agonist	B2AR arrestin ag	GALK inhibitor	PTAP-TSG101 blk
COc1cc(C(=O)N2CCC(c3nc4ccccc4s3)CC2)cc(OC)c1OC	?	i	0.0%	i
Cc1ccc(S(=O)(=O)NCCc2csc3nc(-c4ccccc4C)nn23)cc1	79.7*	i	-1.0%	i
Cc1cccc(-n2ncc3c(Nc4ccc(C)c(Cl)c4)ncnc32)c1	73.7*	i	3.1%	i
Cc1ccc(S(=O)(=O)Nc2cc3c(cc2NCc2ccccc2)n(C)c(=O)n3C)c(C)c1	19.1	i	-7.4%	i
Cc1cc(C2CCCCC2)n(O)c(=O)c1	77.3*	.	.	.
CN(C)c1ccc(CNC(=O)c2cccc(NC(=O)N3CCSc4ncccc43)c2)cc1	3.4	i	-0.7%	i
COc1ccc(NC(=O)CCSc2nc(-c3ccc(OC)cc3)cc(C(F)(F)F)n2)cc1	-12.6	i	0.0%	i
